Measured values taken from the supplement of paper PMC8007513.
Where a name gives a salt, the structure may show the parent alone. ± gives the standard error. Screen size: about 1,300 compounds; about 130 (10%) showed an effect of 50% or more. Only a selection was taken, and strong results are over-represented in it overall.

System: Trichoderma virens ATCC 9645
Test: growth yield (OD600) with compound + IPBC relative to untreated control; higher = less growth inhibition
Details: compound concentration: 100 uM, IPBC concentration: 200 ng/ml
Procedure, shortened: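 For each 96-well plate, 100 μl aliquots were prepared with Trichoderma virens ATCC 9645 spores suspended at 15,000 spores ml^−1 in potato dextrose broth. The spores had been harvested from potato dextrose agar plates after 7 days. Library compounds were present at 100 μM final, some wells also receiving a biocide at 200 ng ml^−1, and plates were grown at 30 °C with OD600 read on a BioTek EL800 at 40 h and 72 h. Reported growth, relative to the control lacking both agents, is the mean of duplicate screens.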

Row | SMILES | growth yield (40 h) [%] | growth yield (72 h) [%]
1 | CC[C@@]1([C@@H]2O[C@@H]([C@H]3O[C@@](O)(CO)[C@H](C)C[C@@H]3C)C[C@@H]2C)CC[C@H]([C@]2(C)CC[C@]3(C[C@H](O)[C@@H](C)[C@@H]([C@@H](C)[C@@H](OC)[C@H](C)C(=O)O)O3)O2)O1 [Monensin sodium salt] + CCCCNC(=O)OCC#CI [3-iodo-2-propynyl butylcarbamate (IPBC)] | 79.4 ± 9.8 | 89.6 ± 9.2
2 | O=C(O)CCCC[C@@H]1SC[C@@H]2NC(=O)N[C@@H]21 [Biotin] + CCCCNC(=O)OCC#CI [3-iodo-2-propynyl butylcarbamate (IPBC)] | 85.3 ± 3.3 | 91.03 ± 0.84
3 | CC(=O)OCC(=O)[C@@]1(O)CC[C@H]2[C@@H]3CCC4=CC(=O)C=C[C@]4(C)[C@@]3(F)[C@@H](O)C[C@@]21C [Isoflupredone acetate] + CCCCNC(=O)OCC#CI [3-iodo-2-propynyl butylcarbamate (IPBC)] | 87.8 ± 2.1 | 91.7 ± 1.1
4 | CN(Cc1ccc(C(C)(C)C)cc1)Cc1cccc2ccccc12 [Butenafine Hydrochloride] + CCCCNC(=O)OCC#CI [3-iodo-2-propynyl butylcarbamate (IPBC)] | 4.13 | 2.73
5 | CN1CCCN(C(c2ccccc2)c2ccc(Cl)cc2)CC1 (stereo unspecified) [Homochlorcyclizine dihydrochloride] + CCCCNC(=O)OCC#CI [3-iodo-2-propynyl butylcarbamate (IPBC)] | 58.5 ± 2.2 | 89.9 ± 1.6
6 | O=C1NCCN1CCN1CCC(c2cn(-c3ccc(F)cc3)c3ccc(Cl)cc23)CC1 [Sertindole] + CCCCNC(=O)OCC#CI [3-iodo-2-propynyl butylcarbamate (IPBC)] | 5.24 ± 0.79 | 3.46 ± 0.1
7 | C=C1C[C@@H]2[C@H](CC[C@]3(C)C(=O)CC[C@@H]23)[C@@]2(C)C=CC(=O)C=C12 [Exemestane] + CCCCNC(=O)OCC#CI [3-iodo-2-propynyl butylcarbamate (IPBC)] | 63.5 ± 0.64 | 77.6 ± 1.5
8 | COC(=O)Nc1nc2cc(C(=O)c3cccs3)ccc2[nH]1 [Nocodazole] + CCCCNC(=O)OCC#CI [3-iodo-2-propynyl butylcarbamate (IPBC)] | 107 ± 2.9 | 109 ± 1.1
9 | CC(=O)N[C@@H](CC(C)C)C(=O)O [N-Acetyl-L-leucine] + CCCCNC(=O)OCC#CI [3-iodo-2-propynyl butylcarbamate (IPBC)] | 86.57 ± 0.16 | 93.8 ± 2.3
10 | CN[C@@H]1[C@H](O[C@H]2[C@H](O[C@H]3[C@H](O)[C@@H](O)[C@H](N=C(N)N)[C@@H](O)[C@@H]3N=C(N)N)O[C@@H](C)[C@]2(O)C=O)O[C@@H](CO)[C@H](O)[C@H]1O [Streptomycin sulfate] + CCCCNC(=O)OCC#CI [3-iodo-2-propynyl butylcarbamate (IPBC)] | 101 ± 3.8 | 99.9 ± 1.1
11 | CN(C/C=C/c1ccccc1)Cc1cccc2ccccc12 [Naftifine hydrochloride] + CCCCNC(=O)OCC#CI [3-iodo-2-propynyl butylcarbamate (IPBC)] | 13.2 ± 3 | 50 ± 2.2
12 | Cc1ccc(Cl)c(Nc2ccccc2C(=O)O)c1Cl [Meclofenamic acid sodium salt monohydrate] + CCCCNC(=O)OCC#CI [3-iodo-2-propynyl butylcarbamate (IPBC)] | 71.3 ± 1.4 | 85.3 ± 1.8
13 | CN(C)CCCOc1nn(Cc2ccccc2)c2ccccc12 [Benzydamine hydrochloride] + CCCCNC(=O)OCC#CI [3-iodo-2-propynyl butylcarbamate (IPBC)] | 65.8 ± 2.2 | 88.4 ± 2.2
14 | O=c1[nH]c2ccccc2n1CCCN1CCC(n2c(=O)[nH]c3cc(Cl)ccc32)CC1 [Domperidone] + CCCCNC(=O)OCC#CI [3-iodo-2-propynyl butylcarbamate (IPBC)] | 63.5 ± 2.9 | 91.8 ± 2.4
15 | CC(Cc1cccc(C(F)(F)F)c1)NCCOC(=O)c1ccccc1 (stereo unspecified) [Benfluorex] + CCCCNC(=O)OCC#CI [3-iodo-2-propynyl butylcarbamate (IPBC)] | 56.4 ± 1.8 | 81.8 ± 1.5
16 | O=C(O)c1cn(-c2ccc(F)cc2)c2cc(N3CCNCC3)c(F)cc2c1=O [Sarafloxacin] + CCCCNC(=O)OCC#CI [3-iodo-2-propynyl butylcarbamate (IPBC)] | 81.2 ± 6.8 | 98.2 ± 5.5
17 | Cc1cccc(Nc2ccncc2S(=O)(=O)NC(=O)NC(C)C)c1 [Torsemide] + CCCCNC(=O)OCC#CI [3-iodo-2-propynyl butylcarbamate (IPBC)] | 95.3 | 114 ± 17
18 | CCOc1cc(CC(=O)N[C@@H](CC(C)C)c2ccccc2N2CCCCC2)ccc1C(=O)O [Repaglinide] + CCCCNC(=O)OCC#CI [3-iodo-2-propynyl butylcarbamate (IPBC)] | 104 ± 7.3 | 104 ± 4.8
19 | CC(C)[N+](C)(CCOC(=O)C1c2ccccc2Oc2ccccc21)C(C)C [Propantheline bromide] + CCCCNC(=O)OCC#CI [3-iodo-2-propynyl butylcarbamate (IPBC)] | 78.8 ± 3.2 | 89.1 ± 3.6

Row | SMILES | growth yield (40 h) [%] | growth yield (72 h) [%]
20 | CNCC[C@@H](Oc1cccc2ccccc12)c1cccs1 [(R)-Duloxetine hydrochloride] + CCCCNC(=O)OCC#CI [3-iodo-2-propynyl butylcarbamate (IPBC)] | 61.6 ± 3.8 | 90.3 ± 0.1
21 | c1ccc2c(CC3=NCCN3)cccc2c1 [Naphazoline hydrochloride] + CCCCNC(=O)OCC#CI [3-iodo-2-propynyl butylcarbamate (IPBC)] | 87 ± 1.9 | 91.9
22 | CCNCC(O)c1cccc(O)c1 (stereo unspecified) [Etilefrine hydrochloride] + CCCCNC(=O)OCC#CI [3-iodo-2-propynyl butylcarbamate (IPBC)] | 96.9 ± 3.5 | 98.1 ± 2.4
23 | CC(=O)Nc1ccc(O)cc1 [Acetaminophen] + CCCCNC(=O)OCC#CI [3-iodo-2-propynyl butylcarbamate (IPBC)] | 105 ± 20 | 103 ± 14
24 | OC(CCN1CCCCC1)(c1ccccc1)C1CCCCC1 (stereo unspecified) [Trihexyphenidyl-D,L Hydrochloride] + CCCCNC(=O)OCC#CI [3-iodo-2-propynyl butylcarbamate (IPBC)] | 101 ± 16 | 102 ± 8.6
25 | Oc1c(Cl)cc(Cl)c(Cl)c1Cc1c(O)c(Cl)cc(Cl)c1Cl [Hexachlorophene] + CCCCNC(=O)OCC#CI [3-iodo-2-propynyl butylcarbamate (IPBC)] | 19.4 ± 4.8 | 80.2 ± 2.6
26 | CC(C)CC(=O)N[C@H](C(=O)N[C@H](C(=O)N[C@@H](CC(C)C)[C@@H](O)CC(=O)N[C@@H](C)C(=O)N[C@@H](CC(C)C)[C@@H](O)CC(=O)O)C(C)C)C(C)C [Pepstatin A] + CCCCNC(=O)OCC#CI [3-iodo-2-propynyl butylcarbamate (IPBC)] | 96.4 ± 11 | 103 ± 6.7
27 | CC(C)C(=O)OCC(=O)[C@@]12O[C@H](C3CCCCC3)O[C@@H]1C[C@H]1[C@@H]3CCC4=CC(=O)C=C[C@]4(C)[C@H]3[C@@H](O)C[C@@]12C [Ciclesonide] + CCCCNC(=O)OCC#CI [3-iodo-2-propynyl butylcarbamate (IPBC)] | 107 ± 6.8 | 103 ± 5.8
28 | C[C@]12CC[C@@H]3c4ccc(OS(=O)(=O)O)cc4CC[C@H]3[C@@H]1CCC2=O [Estropipate] + CCCCNC(=O)OCC#CI [3-iodo-2-propynyl butylcarbamate (IPBC)] | 87 ± 1.6 | 89.7 ± 2
29 | O=C(Nc1ccccc1)OCC(CN1CCCCC1)OC(=O)Nc1ccccc1 (stereo unspecified) [Diperodon hydrochloride] + CCCCNC(=O)OCC#CI [3-iodo-2-propynyl butylcarbamate (IPBC)] | 77.4 ± 4.3 | 96.9 ± 1.7
30 | O=C(O)Cc1ccccc1Nc1c(Cl)cccc1Cl [Diclofenac sodium] + CCCCNC(=O)OCC#CI [3-iodo-2-propynyl butylcarbamate (IPBC)] | 44.79 ± 0.32 | 74.7 ± 1.5
31 | Cc1cccc(CN2CCN(C(c3ccccc3)c3ccc(Cl)cc3)CC2)c1 (stereo unspecified) [Meclozine dihydrochloride] + CCCCNC(=O)OCC#CI [3-iodo-2-propynyl butylcarbamate (IPBC)] | 3.02 ± 1.1 | 3.78 ± 0.63
32 | O=C(O)COC(=O)Cc1ccccc1Nc1c(Cl)cccc1Cl [Aceclofenac] + CCCCNC(=O)OCC#CI [3-iodo-2-propynyl butylcarbamate (IPBC)] | 79.9 ± 0.48 | 95.9 ± 1.7
33 | CN(C/C=C/C#CC(C)(C)C)Cc1cccc2ccccc12 [Terbinafine] + CCCCNC(=O)OCC#CI [3-iodo-2-propynyl butylcarbamate (IPBC)] | 3.18 ± 0.64 | 2.94 ± 0.42
34 | CCCCN(CCCC)CCC(O)c1cc2c(Cl)cc(Cl)cc2c2cc(C(F)(F)F)ccc12 (stereo unspecified) [Halofantrine hydrochloride] + CCCCNC(=O)OCC#CI [3-iodo-2-propynyl butylcarbamate (IPBC)] | 13.8 ± 0.16 | 7.66 ± 1.1
35 | C#CCN(C)Cc1ccccc1 [Pargyline hydrochloride] + CCCCNC(=O)OCC#CI [3-iodo-2-propynyl butylcarbamate (IPBC)] | 89.3 ± 4.5 | 95.5 ± 2.4
36 | CCC1(c2cccc(O)c2)CCCCN(C)C1 (stereo unspecified) [Meptazinol hydrochloride] + CCCCNC(=O)OCC#CI [3-iodo-2-propynyl butylcarbamate (IPBC)] | 89.7 ± 3.6 | 92.5 ± 2.7
37 | CN1CCN(C(c2ccccc2)c2ccc(Cl)cc2)CC1 (stereo unspecified) [Chlorcyclizine hydrochloride] + CCCCNC(=O)OCC#CI [3-iodo-2-propynyl butylcarbamate (IPBC)] | 76.9 ± 1.6 | 91.6 ± 2.6
38 | CCN1CCCC(OC(=O)C(c2ccccc2)c2ccccc2)C1 (stereo unspecified) [Piperidolate hydrochloride] + CCCCNC(=O)OCC#CI [3-iodo-2-propynyl butylcarbamate (IPBC)] | 85.5 ± 1.6 | 94.08 ± 0.73
